Structures can show the parent of a compound that is named as a salt.
Each compound was assayed on thyroid hormone receptor (endogenous TRα and TRβ). Details: read-out: Average AC50 (uM) GH3-TRE-Antag, antagonist mode, 1 nM T3, no GH3 cytotoxicity hit.
Design: species or system GH3-TRE-Luc (rat pituitary); GH3-TRE-Luc luciferase reporter, antagonist mode against 1 nM T3, loss of signal, qHTS
`COc1ccc(C(=O)c2ccc(O)cc2)c(OC)c1` [(2,4-dimethoxyphenyl)(4-hydroxyphenyl)methanone] gave an AC50 of 54.9 µM.
With `Sc1ccccc1` [Benzenethiol] the AC50 was 44.5 µM.
With `O=c1cc(-c2ccccc2)oc2ccc3ccccc3c12` [5,6-Benzoflavone] the AC50 was 7.88 µM.
Compound `CCN(CC)CCCC(C)Nc1c2ccc(Cl)cc2nc2ccc(OC)cc12` (centres unmarked) [Quinacrine dihydrochloride dihydrate] has an AC50 of 29.4 µM.
Work on `CC(Cc1ccccc1)(NC(=O)CN)c1ccccc1` (centres unmarked) [Remacemide hydrochloride] yielded an AC50 of 21.8 µM.
In the case of `Nc1ccc(C(=O)Oc2ccccc2)c(O)c1` [Phenyl 4-aminosalicylate], the AC50 is reported as 49.5 µM.
`Cc1cccc(C)c1Nc1ncccc1C(=O)O` [Metanixin] was tested, and the AC50 was 28.2 µM.
`ClC1C(Cl)C(Cl)C(Cl)C(Cl)C1Cl` (stereo not drawn) [alpha-1,2,3,4,5,6-Hexachlorocyclohexane] showed an AC50 of 26.5 µM.
Work on `O=C(c1ccc(O)cc1)c1ccc(Cl)cc1` [4-Hydroxy-4'-chlorobenzophenone] yielded an AC50 of 86.9 µM.
`CCCN(CCC)S(=O)(=O)c1ccc(C(=O)O)cc1` [Probenecid] showed an AC50 of 4.15 µM.
In the case of `CC[C@H](C)[C@@H](C(=O)O)n1sc2ccccc2c1=O` [(2S,3S)-3-Methyl-2-(3-oxo-1,2-benzothiazol-2(3H)-yl)pentanoic acid], the AC50 is reported as > 90 µM.
For `CC(C(=O)O)c1ccc(-c2ccccc2)c(F)c1` (centres unmarked) [Flurbiprofen], the AC50 was > 20 µM.
For `NCCN1CCNCC1` [1-(2-Aminoethyl)piperazine], the AC50 was > 90 µM.
Work on `NC(=O)Nc1ccc(Cl)c(Cl)c1` [3,4-Dichlorophenylurea] yielded an AC50 of 52.4 µM.
